# The supplement of paper PMC8387472
# Columns and labels:
# Details in all cases: mESC; 2uM; 72 h treatment, harvest day 5
# Rifapentine = compound: CO[C@H]1/C=C/O[C@@]2(C)Oc3c(C)c(O)c4c(O)c(c(/C=N/N5CCN(C6CCCC6)CC5)c(O)c4c3C2=O)NC(=O)/C(C)=C\C=C\[C@H](C)[C@H](O)[C@@H](C)[C@@H](O)[C@@H](C)[C@H](OC(C)=O)[C@@H]1C [Rifapentine]; experiment: fraction of microhomology deletions among edited reads; higher = more MH deletions
# [1] = compound: COc1ccccc1-c1cc(Nc2cccc(CS(N)(=O)=O)c2)ncn1; experiment: as above
# [2] = compound: C[C@@H]1CN(CC(=O)Nc2ccc3c(c2)Cc2cccc(-c4cc(=O)cc(N5CCOCC5)o4)c2S3)C[C@H](C)O1; experiment: as above
# [3] = compound: Cc1cc(C)nc(SCC(=O)Nc2ncc(Cc3cccc4ccccc34)s2)n1; experiment: as above
# [4] = compound: Cc1cccc(CC(=O)N2CCc3c2ccc(-c2cn(C)c4ncnc(N)c24)c3F)n1; experiment: as above
# [5] = compound: NC(=O)c1ccc2nc(-c3ccc(Oc4ccc(Cl)cc4)cc3)[nH]c2c1 [Chk 2 inhibitor II (BML-277)]; experiment: as above
# Tucidinostat (Chidamide) = compound: Nc1cc(F)ccc1NC(=O)c1ccc(CNC(=O)/C=C/c2cccnc2)cc1 [Tucidinostat (Chidamide)]; experiment: as above
# Pemetrexed = compound: Nc1nc2[nH]cc(CCc3ccc(C(=O)N[C@@H](CCC(=O)O)C(=O)O)cc3)c2c(=O)[nH]1 [Pemetrexed]; experiment: as above
# [6] = compound: Nc1ncnc2c1c(-c1cnc3[nH]ccc3c1)nn2C1CCCC1; experiment: as above
# [7] = compound: O=C(c1cccc(Cl)c1F)N1CCN(Cc2cccc(Nc3nccs3)n2)CC1; experiment: as above
# Kenpaullone = compound: O=C1Cc2c([nH]c3ccc(Br)cc23)-c2ccccc2N1 [Kenpaullone]; experiment: as above
# Genistein = compound: O=c1c(-c2ccc(O)cc2)coc2cc(O)cc(O)c12 [Genistein]; experiment: as above
# [8] = compound: O=c1cc(N2CCOCC2)oc2c(-c3ccc4c(c3)OCCO4)csc12; experiment: as above
# Mercaptopurine (6-MP) = compound: S=c1[nH]cnc2nc[nH]c12 [Mercaptopurine (6-MP)]; experiment: as above
# [9] = compound: S=c1nc[nH]c2nc[nH]c12 [6-Mercaptopurine (6-MP) Monohydrate]; experiment: as above
# [10] = compound: CC(=O)O/N=C1\C(=O)N(Cc2cc(Cl)ccc2Cl)c2ccc(Cl)cc21; experiment: fraction of 1-bp insertions among edited reads; higher = more 1-bp insertion outcomes
# [11] = compound: CC(C)(C#N)c1ccc(N2C(=O)OCc3cnc4ccc(-c5cnc6ccccc6c5)cc4c32)cc1; experiment: as above
# [12] = compound: CCCCOc1c(C(=O)c2c(F)cc(C)cc2F)c[nH]c2nncc1-2; experiment: as above
# [13] = compound: CCN1CCN(CC(=O)Nc2ccc(-c3cccc4c(=O)cc(N5CCOCC5)oc34)c3sc4ccccc4c23)CC1; experiment: as above
# [14] = compound: CCc1c2c(nc3ccc(OC(=O)N4CCC(N5CCCCC5)CC4)cc13)-c1cc3c(c(=O)n1C2)COC(=O)[C@]3(O)CC [Irinotecan HCl Trihydrate]; experiment: as above
Target,fraction of microhomology deletions among edited reads (Rifapentine),fraction of microhomology deletions among edited reads [1],fraction of microhomology deletions among edited reads [2],fraction of microhomology deletions among edited reads [3],fraction of microhomology deletions among edited reads [4],fraction of microhomology deletions among edited reads [5],fraction of microhomology deletions among edited reads (Tucidinostat (Chidamide)),fraction of microhomology deletions among edited reads (Pemetrexed),fraction of microhomology deletions among edited reads [6],fraction of microhomology deletions among edited reads [7],fraction of microhomology deletions among edited reads (Kenpaullone),fraction of microhomology deletions among edited reads (Genistein),fraction of microhomology deletions among edited reads [8],fraction of microhomology deletions among edited reads (Mercaptopurine (6-MP)),fraction of microhomology deletions among edited reads [9],fraction of 1-bp insertions among edited reads [10],fraction of 1-bp insertions among edited reads [11],fraction of 1-bp insertions among edited reads [12],fraction of 1-bp insertions among edited reads [13],fraction of 1-bp insertions among edited reads [14]
"16.0 (DMSO control at this site: 1-bp insertion 0.172, MH deletion 0.29, edited 0.05) CGGACTGCACACATGGGTAGGATCGTGCACGCGAGGTAGGATCGTGCACGCGAAGTTATTC",0.319,0.282,0.12,0.275,0.281,0.254,0.302,0.279,0.198,0.256,0.327,0.305,0.257,0.314,0.294,0.169,0.15,0.138,0.0987,0.184
"28.0 (DMSO control at this site: 1-bp insertion 0.035, MH deletion 0.77, edited 0.142) TGGTTCTTCCTTTGTAGAGAGTGTTCATCTGGGAATCTGGGACTTGGATGAGACAATCATT",0.794,0.755,0.768,0.777,0.747,0.768,0.739,0.737,0.748,0.76,0.736,0.784,0.818,0.718,0.693,0.0335,0.0355,0.0391,0.0168,0.0322
"19.0 (DMSO control at this site: 1-bp insertion 0.121, MH deletion 0.101, edited 0.057) TCTGCAGGGGTCGGAACCCGGGGGCTAGGGCTATCCCGGGGGCTAGGGCTATTAGCGAACC",0.243,0.149,0.0547,0.209,0.212,0.207,0.188,0.187,0.202,0.177,0.221,0.186,0.125,0.238,0.163,0.111,0.0907,0.0994,0.0438,0.0969
23.0 AGAACAAAGCGCTCATATAACGATATGGGGGGTTATGGGGGGTTGAATTGCTTCAGCACGA,–,–,–,–,–,–,–,–,–,0.856,–,–,–,–,–,–,–,–,–,–
"42.0 (DMSO control at this site: 1-bp insertion 0.145, MH deletion 0.655, edited 0.132) GGGCTAAACCTATGAGCACAGTAGAACTAAGGGTGGGTGGTGTAGCTAAAGAACTTGACCA",0.683,0.653,0.384,0.667,0.682,0.634,0.607,0.634,0.571,0.62,0.557,0.662,0.691,0.589,0.567,0.116,0.148,0.144,0.0719,0.125
